These results are taken from the supplement of paper PMC6555819.

Experiment in all cases: PBM binding z-score (relative to random genomic background probes); higher = stronger binding; sequences stand for … in GC…GCGATTGACAGCGTAGAATGAAGG
Assay [1] concerns FXR:RXRa (NR concentration 270 nM, RXRa partner concentration 90 nM). A digest of the protocol: (§1)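 The probes on custom Agilent 4×180K protein-binding microarrays were double-stranded, with 34-nt variable regions bearing direct-repeat seeds, single-nucleotide variants, half-site ablations and random human genomic background sequences. Incubation lasted 1 h with ligand-free nuclear receptor dimers in PBS pH 7.4, 2% milk, 0.02% Triton X-100, 1 mM DTT, 0.2 mg/mL BSA and 0.4 mg/ml salmon testes DNA. Antibodies against each partner (one per run) detected bound dimers, and fluorescence scans were regression-normalized. Binding z-scores take the random background probes as reference.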

Assay [2] has as its system LXRa:RXRa (NR concentration 270 nM, RXRa partner concentration 90 nM). The method in brief: as §1
The test system of assay [3] is LXRa homodimer (NR concentration 270 nM). A digest of the protocol:
as §1

In assay [4] the test system is LXRb:RXRa (NR concentration 270 nM, RXRa partner concentration 90 nM). A digest of the protocol: as §1
The subject of assay [5] is LXRb homodimer (NR concentration 270 nM). A digest of the protocol: as §1
Assay [6] relates to PPARa:RXRa (NR concentration 270 nM, RXRa partner concentration 90 nM). A digest of the protocol: as §1
Assay [7] concerns PPARg:RXRa (NR concentration 180 nM, RXRa partner concentration 90 nM). A digest of the protocol:
as §1

The subject of assay [8] is PPARg:RXRa 270nM:90nM, anti-RXR (NR concentration 270 nM, RXRa partner concentration 90 nM). A digest of the protocol:
as §1

Assay [9] deals with PPARg:RXRa 30nM:10nM, anti-RXR (NR concentration 30 nM, RXRa partner concentration 10 nM). The method in brief: as §1
Assay [10] relates to PPARg:RXRa 90nM:30nM, anti-RXR (NR concentration 90 nM, RXRa partner concentration 30 nM). A digest of the protocol:
as §1

The subject of assay [11] is PPARg:RXRa DBDmut IVT, anti-RXR (DBD mutation: RXRa K156A/R161A, NR concentration 270 nM, RXRa partner concentration 90 nM). A digest of the protocol: as §1
Assay [12] has as its system PPARg:RXRa IVT, anti-PPARg (NR concentration 270 nM, RXRa partner concentration 90 nM). A digest of the protocol: as §1
In assay [13] the test system is PPARg DBDmut:RXRa IVT, anti-PPARg (DBD mutation: PPARg1 K132A/R137A, NR concentration 270 nM, RXRa partner concentration 90 nM). The method in brief: as §1
Assay [14] concerns PPARg DBDmut IVT, anti-PPARg (DBD mutation: PPARg1 K132A/R137A, NR concentration 270 nM). The method in brief: as §1
Assay [15] deals with PPARg homodimer (NR concentration 180 nM). A digest of the protocol:
as §1

Assay [16] has as its system PXR:RXRa (NR concentration 270 nM, RXRa partner concentration 90 nM). A digest of the protocol: as §1
The test system of assay [17] is PXR homodimer (NR concentration 270 nM). The method in brief: as §1
In assay [18] the test system is RARa:RXR (NR concentration 270 nM, RXRa partner concentration 90 nM). A digest of the protocol:
as §1

The test system of assay [19] is RARa homodimer (NR concentration 270 nM). A digest of the protocol: as §1
Assay [20] relates to RARb:RXRa (NR concentration 270 nM, RXRa partner concentration 90 nM). The method in brief: as §1

Take ATCTCTAGGTAAGACTCAGTTCAATGAAGAACGC: the PBM binding z-score worked out at 0.961 in [1]; 1.03 in assay [2]; 1.15 in assay [3]; 1.04 in assay [4]; 1.18 in assay [5]; 0.681 in assay [6]. For the same sequence, the PBM binding z-score in [7] was 0.379; in assay [8], 0.658; in assay [9] it was 0.44; in [10] it was 0.504; in assay [11], 1.88; in assay [12] it was 1.16. Further, the PBM binding z-score in assay [13] was found to be 1.2; in assay [14], 1.44; in assay [15], 1.39; in [16], 2.1; in assay [17] it was 2.69; in assay [18] it was 1.34. Further, the PBM binding z-score was 1.4 in [19] and 0.797 in [20].

In the case of AGCGAAAGGTCGACGAGGTGAGTATACACCGTTT, the PBM binding z-score in assay [1] was 4.18; in assay [2], 2.97; in assay [3], -0.376; in [4], 2.37; in [5], -0.286; in [6], 4.3. For the same sequence, the PBM binding z-score in [7] is 3.21; in [8], 3.62; in [9], 0.842; in assay [10], 2.31; in assay [11], 0.519; in assay [12], 1.89. Further, the PBM binding z-score in assay [13] worked out at 0.248; in [14], 0.154; in assay [15], 1.07; in assay [16], 2.86; in assay [17], 0.276; in assay [18] it was 3.47. The PBM binding z-score in assay [19] was -0.0264; in assay [20], 3.84.

As for TAGCCTAGGTCCTTGGGCCAGTATAGTACGCATC, the PBM binding z-score was -1.55 in assay [1]; -1.18 in assay [2]; -1.24 in assay [3]; -1.1 in [4]; -1.16 in assay [5]; -1.2 in assay [6]. Moreover, the PBM binding z-score in assay [7] was -0.0575; in [8], -0.847; in assay [9], -0.771; in assay [10], -0.944; in assay [11] it was -1; in [12], -0.913. Moreover, the PBM binding z-score is -2.61 in assay [13]; -1.34 in assay [14]; -2.22 in assay [15]; -1.19 in assay [16]; -1.2 in assay [17]; -1.44 in assay [18]. Further, the PBM binding z-score in assay [19] is -2.43; in [20], -0.495.

On to AGTCAAAGTTCAGGACGAGGTAACGTATAGCACG, for which the PBM binding z-score was determined as 4.44 in [1]; 4.03 in assay [2]; 1.43 in assay [3]; 1.92 in assay [4]; 0.317 in assay [5]; 3.43 in assay [6]. The PBM binding z-score was 4.7 in assay [7]; 5.09 in assay [8]; 2.17 in [9]; 4.27 in [10]; -0.0709 in assay [11]; 2.03 in assay [12]. For the same sequence, the PBM binding z-score in [13] is 0.949; in assay [14] it was 0.866; in assay [15], 2.09; in [16] it was 3.08; in assay [17], 1.29; in assay [18], 2.97. Further, the PBM binding z-score is 0.98 in assay [19] and 4.34 in assay [20].

In the case of ATCGAACGGTCGTGAGGTGAGTATACAGAAAGGC, the PBM binding z-score was 0.0725 in [1]; -0.0756 in assay [2]; -0.243 in assay [3]; -0.299 in assay [4]; -0.457 in assay [5]; 0.134 in assay [6]. Further, the PBM binding z-score in [7] was 0.66; in assay [8] it was -0.0797; in assay [9], -0.119; in assay [10], -0.0767; in assay [11], -0.977; in [12], 0.391. The PBM binding z-score in assay [13] was 0.438; in [14], 0.339; in assay [15] it was 0.0797; in assay [16], 0.0108; in assay [17], -0.33; in [18], 0.461. The PBM binding z-score in assay [19] is 0.0209; in assay [20] it was 1.08.

For CTCGAAAGGTCGGTTGAGGTGAGCATACGGATAA, the PBM binding z-score in [1] was 2.86; in assay [2] it was 1.78; in [3], -0.014; in assay [4], 1.37; in assay [5] it was -0.173; in [6], 2.74. The PBM binding z-score is 0.697 in [7]; 1.33 in [8]; 0.406 in assay [9]; 0.609 in assay [10]; -0.122 in assay [11]; 1.01 in assay [12]. Further, the PBM binding z-score is -0.332 in assay [13]; -0.0105 in assay [14]; 0.799 in assay [15]; 2.9 in assay [16]; -0.0982 in [17]; 2.5 in [18]. In addition, the PBM binding z-score worked out at 0.0392 in [19] and 3.09 in assay [20].

In the case of AGTCAAAGTACACTAGGTAACGTAAGATTCAGCT, the PBM binding z-score was -0.108 in assay [1]; -0.26 in assay [2]; -0.164 in [3]; -0.273 in [4]; 0.0714 in assay [5]; 0.196 in assay [6]. Further, the PBM binding z-score in [7] turned out to be 1.13; in [8], 0.666; in assay [9], 0.149; in [10], 0.295; in assay [11], 1.45; in [12] it was 2.33. Also, the PBM binding z-score in assay [13] is 0.868; in assay [14] it was 0.545; in [15], -0.165; in assay [16], -0.253; in assay [17], -0.00521; in assay [18] it was -0.109. The values for the PBM binding z-score in [19] and in assay [20] were 0.688 and 0.988, respectively.
